# LMP1 NFkB inh: reduces LMP1-driven NF-kappaB luciferase signal; LMP1-induced NF-kappaB luciferase reporter cells, luminescence; inhibition, % at 12.5 µM; 350,000 compounds, 0.69% hits; in the data active = inhibition above about 41%
# Shn3 3UTR inh: reduces Shn3 3'UTR luciferase signal in osteoblasts; Clone20 osteoblast Shn3 3'UTR firefly luciferase, 24 h; inhibition, % at 12.5 µM; AID 588674; 360,000 compounds, 0.52% hits;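 active = mean inhibition of at least 75% with every replicate also reaching 75%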
# Peg3 prom inh: reduces Peg3 promoter-driven luciferase expression in HeLa | HeLa PEG-Prom luciferase reporter, luminescence, overnight | inhibition, % at 20 µM | 360,000 compounds, 1.7% hits;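 active = inhibition of at least 50% at 20 µM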
# HIF-2a inh: HIF-2a inhibition | 786-0 RCC cells HIF-2a reporter, luciferase luminescence, overnight | inhibition, % at 18.8 µM | 360,000 compounds, 0.72% hits | AID 624352;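 active = inhibition of the luminescence signal of 40% or more relative to plate controls, in a single-dose primary screen at 18.75 µM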
# CF NFkB block: cystic fibrosis NF-kB activation inhibition. KKLEB NF-kB-GFP reporter, PAF-induced, GFP fluorescence overnight. inhibition, % at 5 µM. 360,000 compounds, 0.86% hits. AID 588850;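 active = at least 50% inhibition at 5 µM, scaled per plate between neutral and stimulator controls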;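 note: PAF is a Pseudomonas aeruginosa culture filtrate used as stimulus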
# KKLEB cytotox: counter-screen for CF NF-kB inhibitors: cytotoxicity | KKLEB CF airway cells viability, ATPlite luminescence, overnight; stronger effect = lower value; cells stimulated with P. aeruginosa culture filtrate | 360,000 compounds, 0.36% hits | activity change (cytotoxicity), % at 5 µM;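 active = corrected activity change at or below -50% at 5 µM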
# Hits are given with their value; i = inactive; nt = not tested or not shown. Shown are actives, neighbours in structure and some others; about 2.9% of the full set was active somewhere.
SMILES,LMP1 NFkB inh,Shn3 3UTR inh,Peg3 prom inh,HIF-2a inh,CF NFkB block,KKLEB cytotox
Cc1ccc(NC(=O)c2ncn(CCCNCCCN3CCCC3=O)n2)cc1C,i,i,i,i,i,i
O=C1NC(Cc2ccccc2)C(=O)N1Cc1cc([N+](=O)[O-])cc2c1OCOC2 (centres undefined),55,i,i,i,i,i
COC(=O)c1cc(=O)n(Cc2ccc3c(c2)OCO3)c(=Nc2ccc(F)cc2)s1,i,i,51,i,i,i
CCCS(=O)(=O)c1ncc(Cl)c(C(=O)Nc2ccc(S(=O)(=O)Nc3ncccn3)cc2)n1,i,i,i,i,i,i
Cc1cc(C)c(C)c(OCC(=O)NCC2CCCO2)c1 (centres undefined),i,i,i,i,i,i
C=CCSc1nccc(-c2cc(Cl)sc2Cl)n1,84,i,i,i,i,i
Cc1onc(-c2c(F)cccc2Cl)c1C(=O)Nc1ccc(S(=O)(=O)N2CCOCC2)cc1,i,i,i,i,i,i
CN(c1ccccc1)c1ccc(/C=C(/CCC(=O)O)c2nc3ccccc3s2)cc1[N+](=O)[O-],i,i,57,i,i,i
NC1=NC[C@H](c2ccccc2)N1CCCCC1CCCCC1,i,i,100,i,i,i
CC1=C(C(=O)N(C)C)CC(CC(=O)NC2CCCCC2)C(=O)N1CCCN1CCCC1=O (centres undefined),i,i,60,i,i,i
COc1cccc(-c2cc(NC=O)c3ncc(-c4cc(OC)c(OC)c(OC)c4)n3c2)c1,nt,i,i,i,i,i
CC(C)(C)c1ccc(OCC(=O)NNC(=O)c2cccnc2)cc1,i,i,i,i,i,i
CCCC#Cc1ccc2c(c1)O[C@@H](CN(C)Cc1ccc3c(c1)OCO3)[C@H](C)CN([C@@H](C)CO)S2(=O)=O,i,i,63,i,i,i
CC(=O)c1ccc(NC(=O)C2CCN(S(=O)(=O)c3ccc4c(c3)N(C(C)=O)CCO4)CC2)cc1,i,i,i,i,i,i
CN(C(=S)NC(=O)c1ccc(Cl)cc1)C1CCCCC1,i,i,i,i,i,i
O=C(COC(=O)CCN1C(=O)/C(=C\C=C\c2ccccc2)SC1=S)Nc1cc(F)ccc1F,i,i,i,83,i,i
COc1ccc(C(=O)/C(C#N)=N/Nc2ccc([N+](=O)[O-])cc2)cc1,i,89,i,i,56,i
COC(=O)[C@]12C(=O)C(C)=C(O)[C@@]1(C)C(C)=CC1[C@@]34CC[C@@H](OC(C)=O)C(C)(C)C3C(C[C@]12C)OC4=O (some centres undefined),i,i,i,i,i,i
Cc1ccc(CCNC(=O)c2nnc(CS(=O)(=O)c3ccccc3)o2)cc1,i,i,62,i,i,i
O=[N+]([O-])c1c(NCCCO)cc(SCc2ccco2)c2nonc12,i,i,i,i,i,i
O=C(CCCN1C(=O)/C(=C/c2cccs2)SC1=S)NNC(=O)c1ccncc1,i,i,i,i,i,i
COC(=O)C1(C(=O)OC)C[C@H](c2ccc(OC)cc2)N(Cc2ccccc2OC)[C@@H]1c1ccc(OC)cc1,nt,nt,nt,i,nt,nt
CCOC(=O)CCNC(=O)N1CCC(CCOc2ccccc2)(C(=O)OCC)CC1,i,i,i,i,i,i
O=C(COC(=O)c1ccccc1NCCO)NCc1cccs1,i,i,i,i,i,i
CC(=O)Nc1ccc(N=Nc2ccccc2)cc1,i,i,i,i,i,i
SMILES,LMP1 NFkB inh,Shn3 3UTR inh,Peg3 prom inh,HIF-2a inh,CF NFkB block,KKLEB cytotox
Cc1ccnc(N2C(=O)c3cccc4c([N+](=O)[O-])ccc(c34)C2=O)c1,i,i,108,i,i,i
Nc1nonc1C(=O)NCCNCc1cc(Br)ccc1OCc1ccc(F)cc1,i,90,i,i,i,i
COc1cc(Cl)c(C)cc1NC(=O)Cc1cccs1,i,i,i,i,i,i
O=C(COC(=O)CCc1c[nH]c2ccccc12)NCc1ccc(Cl)cc1,46.2,i,i,i,i,i
Cc1cc2c(N=NC(=O)CCc3ccccc3)c(O)[nH]c2cc1Br,i,i,i,i,i,i
COC(=O)Nc1ccc(Oc2ccccc2)cc1,i,i,i,i,i,i
COC(=O)c1ccc(N2CCN(C)CC2)c(NC(=O)c2sc3ccccc3c2Cl)c1,i,i,110,i,i,i
COc1cc(/C=N/NC(=O)Cc2nnc(N)s2)cc(OC)c1OC,i,i,i,i,i,i
Cc1c(Cl)cccc1NC(=O)CCCN1C(=O)CCC1=O,i,i,i,i,i,i
